From PubChem BioAssay (NCI)
The panel holds about 83,000 compounds, 20% with a hit somewhere; the sample as a whole holds those more often.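 Growth was measured after 48 h exposure to one concentration of compound in 96-well plates. Values under 10 count as active.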 Values without a mark were called inactive. Calls of active or inactive are those of the source.

tested on: NCI/ADR-RES ovarian; test: NCI-60 one-dose screen, 48 h (100 = growth as untreated, 0 = no growth, -100 = all killed); settings: 10 µM

SMILES | growth
Oc1cccc(-c2nc3sccn3c2-c2ccncn2)c1 | 94%
CCOC(=O)c1cc(C(=O)c2cc(OC)c(OC)c(OC)c2)n2ccc(-c3cc[n+](CC(=O)c4cc(OC)c(OC)c(OC)c4)cc3)cc12 | 94.4%
C[C@H]1[C@H](OC(=O)CCC(=O)O)O[C@@H]2O[C@]3(C)CC[C@H]4[C@H](C)CC[C@@H]1[C@@]24OO3 | 23.6%
COc1ccc(C(=O)N/N=C/c2cc(C(F)(F)F)ccc2Cl)cc1 | 90.9%
COc1ccc(-c2cc(-c3ccc(Cl)cc3)nc(SCCCC(=O)NO)n2)cc1OC | -30.6% (active)
CCC(=O)OC1CCC2C3CCC(=O)OC3C(C)(CCC(=O)O)CC12C (configuration not stated) | 15.8%
OCC1OC(n2ccc3c(NO)ncnc32)C(O)C1O (configuration not stated) | -53.5% (active)
CC(C)(C)c1ccc(S(=O)(=O)N[C@H]2CC[C@H]3[C@@H]4CCc5cc(O)c([N+](=O)[O-])cc5[C@H]4CC[C@]23C)cc1 | 69.1%
COc1cc(-c2nn(-c3cccc(NC(=O)CCNc4ccc(N5CCOCC5)cc4)c3)cc2-c2ccncc2)ccc1Cl | 36%
COc1cc(-c2nn(-c3cccc(NC(=O)CN4CCOCC4)c3)cc2-c2cccnc2)ccc1Cl | 59%
O=C(CCCSc1nc(-c2ccccc2)cc(-c2ccc(Cl)cc2)n1)NO | -22% (active)
CC(C)N(CCOc1cccc(-c2nc3sccn3c2-c2ccnc(S(C)(=O)=O)n2)c1)C(C)C | 89.5%
O=C(CCC(C(=O)c1ccccc1)c1ccccc1)c1ccccc1 (configuration not stated) | 38.3%
COc1ccc(-c2csc(NC(=O)c3ccc(Cc4n[nH]c(=O)c5cccnc45)cc3)n2)cc1 | 94.1%
COc1cc(-c2nn(-c3cccc(NC(=O)CCN4CCN(Cc5ccccc5)CC4)c3)cc2-c2ccncc2)ccc1Cl | -21.4% (active)
COc1cc2cc(Oc3ccc(NC(=O)c4cc(C(F)(F)F)cc(C(F)(F)F)c4)cc3)c(C)nc2cc1OC | 46.3%

SMILES | growth
C[C@]12CCC3c4ccc(O)cc4C[C@@H](CCCCCCCCCS(=O)CCCC(F)(F)C(F)(F)F)C3C1CC[C@@H]2O (some centres not stated) | 70.4%
Cc1cc(Cl)ccc1Nc1nc(C(F)(F)F)ccc1C(=O)N/N=C/c1cccc(O)c1 | 26.6%
COc1cc(C(=O)/C=C/c2c[nH]c3ccccc23)cc(OC)c1OC | 9.93% (active)
CCOC(=O)CC(S(=O)(=O)c1ccccc1)S(=O)(=O)c1ccccc1 | 104%
CCNCC(=O)Nc1ccc(C(=O)OCC)cc1 | 103%
CCCc1cn(CC(=O)Nc2nc3ccccc3s2)nn1 | 107%
COc1cc2cc(Oc3ccc(NC(=O)Nc4ccc(Cl)c(C(F)(F)F)c4)cc3)c(C)nc2cc1OC | 2.01% (active)
COc1cc(/C=C2\CCCC3=C2NC(N)=NC3c2cc(OC)c(OC)c(OC)c2)cc(OC)c1OC (configuration not stated) | 3.96% (active)
COc1ccc(-c2cc(-c3ccc(Cl)cc3)nc(SCCCCCCC(=O)NO)n2)cc1OC | 20%
COc1cc2ncnc(NC3CCC(O)CC3)c2cc1OC (configuration not stated) | 100%
COc1cc(C)ccc1Oc1nc(Nc2ccc(N3CCOCC3)cc2)ncc1NC(=O)Nc1cc(C(F)(F)F)cc(C(F)(F)F)c1 | 46.6%
CCC(C)[C@H](NC(C)=O)C(=O)N[C@@H](CCCNC(=N)N)C(=O)N[C@@H](CCCCN)C(=O)N[C@@H](CC1CCC(O)CC1)C(=O)NC(C(=O)N[C@@H](CCSC)C(=O)N[C@@H](CCCNC(=N)N)C(=O)N[C@@]1(C)CCC/C=C\CCC[C@@](C)(C(=O)NC(C(=O)N[C@@H](CCC(=O)O)C(=O)N[C@@H](CC(C)C)C(=O)N[C@H](C(=O)N[C@@H](CCC(=O)O)C(N)=O)C(C)C)[C@@H](C)O)NC(=O)[C@H](CCC(N)=O)NC(=O)[C@H](CC(C)C)NC(=O)[C@H](CC(C)C)NC1=O)[C@@H](C)O (some centres not stated) | 108%
CN1C(=O)C2(Nc3cc(Cl)ccc3S2)c2cc(Cl)ccc21 (configuration not stated) | 93.6%
CC(=O)Nc1ccc2c(c1)C(=O)c1cccc(C(=O)O)c1-2 | 107%
O=C(CNc1nnc(-c2cccnc2SCc2ccccc2)s1)Nc1nc(Cl)cc(Cl)n1 | 114%
CCOC(=O)c1cc(C(=O)c2cc(OC)c(OC)c(OC)c2)n2nc(C)ccc12 | 20.9%
